Source: PubChem BioAssay AID624035 (The Scripps Research Institute Molecular Screening Center, 2012)
Calls of active or inactive are those of the source.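 How the source made its calls: active means compounds cutting enzyme signal by half at 10000 nM or lower, the printed EC50; inactive means the rest.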

assay: fluorescent interference in IDE FRET1 assay, late-stage follow-up, artefact control for IDE activator project, biochemical, fluorogenic FRET1 peptide substrate (AID 624035); conditions: recombinant IDE, FRET1 substrate fluorescence, artifact counterscreen

SMILES | EC50
O=c1ccc2c(-c3ccccc3)c3ccc(O)cc3oc-2c1 | > 10 µM (inactive)
CCN1CCN(C2=CC3=CC(=C(C#N)C#N)CCC3CC2)CC1 (stereo not drawn) | > 10 µM (inactive)
C/C(CC(=O)Nc1ccc(N(C)C)cc1)=N\NC(=O)c1ccncc1 | > 10 µM (inactive)
CN(C)/C=C1\C=C2C(=O)c3ccccc3N2C1=O | > 10 µM (inactive)
CCN(CC)C1=CC2=CC(=C(C#N)C#N)CCC2CC1 (stereo not drawn) | > 10 µM (inactive)
N#CC(C#N)=C1C=C2C=C(N3CCOCC3)CCC2CC1 (stereo not drawn) | > 10 µM (inactive)
CCCCN(C)C1=CC2=CC(=C(C#N)C#N)CCC2CC1 (stereo not drawn) | > 10 µM (inactive)
N#CC(C#N)=C1C=C2C=C(N3CCCCCC3)CCC2CC1 (stereo not drawn) | > 10 µM (inactive)
